Assay outcomes from PubChem.
USP17 block – inhibitors of human USP17 deubiquitinase. A8MUK1. purified USP17, Ub-rhodamine cleavage fluorescence, 3 h. inhibition, % at 50 µM. 6.5% of 47,000 active. AID 1645855
USP30 block – inhibitors of human USP30 deubiquitinase. purified USP30, Ub-rhodamine cleavage fluorescence. inhibition, % at 25 µM. AID 1645860. Q70CQ3. 5.3% of 47,000 active
Target sequence (Q70CQ3 whole entry, looked up): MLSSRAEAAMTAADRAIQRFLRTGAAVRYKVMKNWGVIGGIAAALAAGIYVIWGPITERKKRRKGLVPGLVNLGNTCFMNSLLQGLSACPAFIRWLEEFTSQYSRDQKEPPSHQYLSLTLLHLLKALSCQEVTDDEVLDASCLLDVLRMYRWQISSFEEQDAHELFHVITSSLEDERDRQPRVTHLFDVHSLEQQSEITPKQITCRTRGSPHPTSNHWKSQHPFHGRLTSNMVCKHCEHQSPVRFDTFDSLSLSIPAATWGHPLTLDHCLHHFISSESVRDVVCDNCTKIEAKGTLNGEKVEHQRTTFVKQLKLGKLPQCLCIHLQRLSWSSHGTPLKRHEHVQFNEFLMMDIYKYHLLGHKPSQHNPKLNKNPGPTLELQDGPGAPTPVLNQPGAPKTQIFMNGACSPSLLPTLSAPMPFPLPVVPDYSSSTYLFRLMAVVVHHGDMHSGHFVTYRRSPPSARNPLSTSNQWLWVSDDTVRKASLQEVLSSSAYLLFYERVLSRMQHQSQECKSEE
USP28 inh – human USP28 deubiquitinase inhibition | Q96RU2 | purified USP28, Ub-rhodamine cleavage fluorescence, 30 min | inhibition, % at 25 µM | 3% of 47,000 active | AID 1645857
Of the large screens only hits and unclear results are named; the others gave an inactive call. Shown are actives, neighbours in structure and some others; about 11% of the full set was active somewhere. Cut-off read from the data, not from the text of the source: active = inhibition above about 30%; inactive = the rest.

COc1ccc(CCNC(=O)Cn2c(=O)n(CCCC(=O)NC3CCCC3)c(=O)c3cc(Cl)ccc32)cc1OC	USP30 block 37.0
O=C(NC1CCCC1)c1cccn1Cc1noc(-c2ccccc2)n1	none
Cc1ccc(-n2ncc3c2ncn2c(C)nnc32)cc1C	USP30 block 45.0
COc1ccc(C)cc1NC(=O)c1c2c(nc3ccccc13)CCN(Cc1ccccc1)C2	none
O=c1c2cc([N+](=O)[O-])ccc2nc(CN2CCC(Cc3ccccc3)CC2)n1-c1ccccc1F	none
Cc1cc(C)n(-c2ccc(C(=O)NCc3cn4cc(C(F)(F)F)cc(Cl)c4n3)cc2)n1	USP17 block 37
c1cc(-c2nc(-c3ccc4c(c3)ncn4CCN3CCCCC3)no2)ccn1	none
Cn1cc(NC(=O)Nc2cccc(C(F)(F)F)c2)c2ccccc2c1=O	USP17 block 98, USP30 block 78, USP28 inh 61
COc1ccc2c(CCN=C(NC(=O)/C=C/c3ccc(OC)c(OC)c3)Nc3nc(C)cc(C)n3)c[nH]c2c1	none
Oc1ccc2c3c1[C@@H](O)C1OC1[C@]31Oc3cccc4c3[C@](C=C[C@@H]4O)(O2)O1 (some centres not stated)	USP17 block 46.3
COc1cccc(C(=O)Oc2nc(-c3cnccn3)sc2C)c1	none
O=C(NCc1cccnc1)[C@H]1C[C@@H]2CN(C(=O)NC3CCCC3)C[C@H]1O2	none
O=C(c1cn2ccnc(-c3ccccc3)c2n1)N1CCCN(c2ncccn2)CC1	none
COC(=O)c1sccc1NC(=O)COc1ccsc1C(=O)OC	USP17 block 51
O=C(NC(c1ccccc1)c1ccccc1)c1ccc2nccnc2c1	none
Cc1ccc(C(=O)N2CC(C(=O)Nc3ccc(F)cc3)C3(CCOCC3)C2)cn1 (configuration not stated)	none
NCCC(=O)N1CCCn2c(nc3ccccc32)C1Cc1ccccc1 (configuration not stated)	none
O=C(Cc1ccc2c(c1)CCO2)Nc1ccc(-c2cn3ccsc3n2)cc1	USP17 block 36
CN1CC(C(=O)O)(C(=O)O)Cc2cc([N+](=O)[O-])ccc21	none
COc1cccc(NC(=O)Nc2ccc3nc4n(c(=O)c3c2)CCCC4)c1	USP17 block 33.9, USP28 inh 55.2
O=C(O)c1ccc2c(c1)C1(CCCCC1)CN2C(=O)CNC(=O)c1cccnc1	none
Cc1ccc(OCC(=O)Nc2ccc3c(c2)CN(C(=O)c2ccco2)CC3)cc1	USP17 block 51, USP30 block 43, USP28 inh 50
O=C1c2cccc(O)c2C(=O)c2c(O)cccc21	none
Cc1cccnc1Nc1nccnc1C1CCN(C(=O)c2ccn[nH]2)CC1	none
O=C(CNC(=O)C1Cc2c(ccc3ccccc23)O1)c1ccccc1 (configuration not stated)	none
Cc1cc(N(C)C)n2nc(-c3ccccc3C)nc2n1	none
COc1ccc(-c2noc(NCCCN3CCN(c4ccccc4)CC3)n2)cc1	none
Cc1c(-c2nsc(NC(=O)c3ccc(Cl)cc3)n2)nnn1-c1ccccc1F	USP17 block 39, USP30 block 86, USP28 inh 64
COc1cccc(C(CC(=O)Nc2ccc3c(c2)OCCO3)n2cccc2)c1 (configuration not stated)	none
CCc1cc(C(c2ccc(OC)cc2)N2CCOCC2)c(NC(=O)c2ccccc2)s1 (configuration not stated)	none
COc1cc(/C=C/C(=O)OCC(=O)Nc2ccc([N+](=O)[O-])cc2OC)ccc1O	USP30 block 65.5, USP28 inh 84.3 (no result: USP17 block)
Cc1ccc(CNS(=O)(=O)c2c(C)nc3sc(C)nn23)cc1	none
Cc1ccccc1N1CCN(C(=O)Cc2c[nH]c3ncccc23)CC1	none
O=C(C1CCCN(S(=O)(=O)Cc2ccccc2)C1)N1CCC(Cc2ccccc2)CC1 (configuration not stated)	USP30 block 30.5
COC(=O)c1cccc(NC(=O)c2ccc(OC)c(S(=O)(=O)N3CCCc4ccccc43)c2)c1	none
O=S(=O)(c1ccc(Oc2ncnc3sc(-c4ccccc4)cc23)c(Cl)c1)N1CCOCC1	none
O=C(NCc1ccncc1)c1ccc(-n2cccn2)c(C#Cc2cccnc2)c1	USP17 block 42.7
COc1cc(C(=O)Nc2cccc(N3CCCCC3=O)c2)cc(OC)c1OC	none
CC(CCc1ccccc1)NC(=O)c1cnn2c(C(F)(F)F)cc(-c3ccccc3)nc12 (configuration not stated)	none
CC1OC2CC(O)C1(O)C1=C2C(O)=C(C(N)=O)C(=N)C1=O (configuration not stated)	USP17 block 62, USP28 inh 60
Cc1nn(-c2nc3ccccc3s2)c2nc(-c3cccnc3)cc(C(F)(F)F)c12	none
COc1ccc2[nH]c3c(c2c1)CCN1C(=O)CN(CCN2CCOCC2)C(=O)[C@]31C	none
Cc1noc(-c2ccc(S(=O)(=O)N3CCOCC3)o2)c1C	none
O=c1c2cc([N+](=O)[O-])ccc2nc(CN2CCN(c3ncccn3)CC2)n1-c1ccccc1F	USP30 block 31.8
CC1CCN(C(=O)CSc2nc(N)c3c4c(sc3n2)CN(C)CC4)CC1	none
CC(C)(C)c1cc2n(n1)CCN(S(=O)(=O)c1ccc(F)cc1)C2	none
COc1ccccc1NC(=O)CC1(CC(=O)O)CCCCC1	none
O=C1CN(C(=O)COc2ccc(F)cc2Cl)c2ccccc2N1	none
CNC(=O)Nc1ccc(C)n(CC(=O)NCc2ccc3c(c2)OCO3)c1=O	none
O=C(Nc1nc(-c2ccccc2)ns1)c1ccc(F)cc1	none
NC(=O)C[C@H](NC(=O)[C@H](Cc1ccccc1)n1c(=O)[nH]c2ccccc2c1=O)C(=O)NCC1CCC(C(=O)O)CC1 (some centres not stated)	none
COc1ccccc1C(=O)N[C@H]1[C@H](O)[C@H](O)C[C@@H]1c1ccccc1C	none
Cc1ccc(NC(=O)CCc2c(C)nn3cnnc3c2C)cc1F	none
CCOc1ccc(NC(=O)Cn2c(-c3ccccc3)cc(C(C)=O)c2C)cc1	USP30 block 36.6 (no result: USP17 block)
Cc1cc(C)cc(NC(=O)Cc2c(C)nc(-c3ncccn3)[nH]c2=O)c1	none
CC(=O)NCC(=O)N1CCC2(CC1)C(=O)N(CC1CC1)c1ccccc12	none
Cc1nn(-c2ccccc2)c(C)c1C(=O)OC(C)C(=O)Nc1cc(C(F)(F)F)ccc1Cl (configuration not stated)	none
O=C(OC1CCCCC1=O)c1c2c(nc3ccccc13)CCCCC2 (configuration not stated)	none
O=C(N[C@@H](Cc1ccccc1)c1nc2ccccc2[nH]1)c1ccncc1	none
COc1ccc(NC(=O)COc2ccc(C(=O)c3ccccc3)cc2)c(OC)c1	none
CNC(=O)[C@@H]1C[C@@H]2CN(Cc3nc4ccccc4s3)CCN2[C@@]12C(=O)Nc1ccccc12	none
COc1ccc(CNC(=O)CCn2c(=O)c3sccc3n(Cc3ccccc3C#N)c2=O)cc1	USP17 block 55, USP30 block 56
Cc1ccc2nc(CNc3ccc(F)cc3C)cc(=O)n2c1	USP17 block 85, USP28 inh 52
CC1(C)Cc2c(c(-c3ccco3)nc3sc4c(NCc5ccccn5)ncnc4c23)CO1	USP17 block 38
COc1cc(C2CC(=O)Nc3n[nH]c(-c4ccccc4)c32)cc(OC)c1OC (configuration not stated)	none
